# Data taken from PubChem BioAssay AID488969 (Vanderbilt High Throughput Screening Facility, 2010).
# Whole data set: some 110,000 compounds, median “z-score” near -0.1, cut for the highest 2% near 2. What follows is part of a selection rich in the highest values, with near analogues and random picks from the rest. The source made the active and inactive calls.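 Rule for the calls: active = z-score in the third read window above 3 or below -3; inactive = the rest.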
# Molecular target: Metabotropic glutamate receptor 8 (Rattus norvegicus) (UniProt P70579)
# Assay: mGluR8 Gi/Go-coupled signaling modulation – cell-based, rat, thallium flux, HTS, primary screen (AID 488969)
# Conditions: HEK293 rat mGluR8, GIRK (G protein-gated inwardly rectifying potassium channel) thallium flux, FluoZin2; at 10 µM; stronger effect = higher value; submaximal glutamate (EC20) added with thallium
# Sequence of Metabotropic glutamate receptor 8 (Rattus norvegicus) (P70579 whole entry, looked up): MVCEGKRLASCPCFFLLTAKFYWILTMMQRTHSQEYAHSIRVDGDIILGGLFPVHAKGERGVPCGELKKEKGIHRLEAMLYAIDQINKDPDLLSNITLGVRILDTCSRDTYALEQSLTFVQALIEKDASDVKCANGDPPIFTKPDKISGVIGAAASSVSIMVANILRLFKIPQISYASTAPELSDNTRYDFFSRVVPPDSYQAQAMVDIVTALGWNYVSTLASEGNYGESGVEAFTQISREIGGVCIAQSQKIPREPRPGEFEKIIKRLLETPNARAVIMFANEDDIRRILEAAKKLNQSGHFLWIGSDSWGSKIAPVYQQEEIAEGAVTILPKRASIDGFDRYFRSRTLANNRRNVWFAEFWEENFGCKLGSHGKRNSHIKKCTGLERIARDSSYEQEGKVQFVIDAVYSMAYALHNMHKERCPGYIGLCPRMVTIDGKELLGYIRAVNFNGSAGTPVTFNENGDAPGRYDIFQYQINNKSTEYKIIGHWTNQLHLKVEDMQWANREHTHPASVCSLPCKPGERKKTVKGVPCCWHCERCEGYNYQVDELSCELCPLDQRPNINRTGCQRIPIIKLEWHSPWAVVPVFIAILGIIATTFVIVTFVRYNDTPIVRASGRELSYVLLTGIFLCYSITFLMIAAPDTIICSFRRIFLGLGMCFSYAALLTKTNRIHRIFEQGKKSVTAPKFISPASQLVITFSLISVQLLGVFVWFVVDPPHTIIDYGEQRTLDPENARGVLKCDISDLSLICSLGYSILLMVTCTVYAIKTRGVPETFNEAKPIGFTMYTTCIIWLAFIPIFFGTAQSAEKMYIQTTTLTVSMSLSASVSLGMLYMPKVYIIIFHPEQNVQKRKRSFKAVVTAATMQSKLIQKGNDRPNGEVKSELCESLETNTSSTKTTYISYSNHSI
row,SMILES,z-score
1,O=C(COC(=O)Cc1c(Cl)cccc1Cl)Nc1ccc(OC(F)(F)F)cc1,0.262
2,COc1ccc(NC(=O)OCCn2c([N+](=O)[O-])cnc2C)cc1,-0.144
3,CCC(CC)c1nnc(NC(=O)C2COc3ccccc3O2)s1 (stereo not given),3.82 (active)
4,Fc1ccc2nc(Nc3nc4c(F)cccc4s3)sc2c1,4.98 (active)
5,O=c1c2c(nc3cc(-c4ccccc4)[nH]n13)CCC2,-0.413
6,CC(C)(C)C1CCC2(CC1)NC(=S)N(c1ccccc1)N2 (stereo not given),0.0264
7,CN(C#N)c1nc(Cl)nc(Nc2cccc(Cl)c2)n1,-0.113
8,COc1ccc(-n2cc(C(=O)O)c3ccccc3c2=O)cc1,2.28
9,O=C(Cc1ccccc1)NC(=S)Nc1cccc(C(F)(F)F)c1,4.01 (active)
10,COc1ccc2nc(/N=C/c3c(C)[nH]n(-c4ccc(C)cc4)c3=O)sc2c1,9.39 (active)
11,Cn1c(=O)oc2cc(S(=O)(=O)NCCN3CCN(c4ccccc4F)CC3)ccc21,-0.14
12,Cc1cccc(Nc2nc(N)c([N+](=O)[O-])c(N3CCCC(C)C3)n2)c1 (stereo not given),-0.0648
13,COC(=O)c1ccc(OC(=O)c2ccccc2F)cc1,0.198
14,O=C(N/N=C1/C(=O)c2cccc3cccc1c23)c1ccc(Cl)cc1,3.2 (active)
15,COc1ccc(C(=O)NC(=S)N(Cc2ccccc2)Cc2ccccc2)cc1,16.8 (active)
16,C/C(=N\NC(=S)NCCc1ccccc1)c1ccc(Cl)cc1,1.16
17,Clc1cccc(-c2cc3nc4c(c(N5CCNCC5)n3n2)CCCC4)c1,2.71
18,O=C(Nc1nnc(-c2ccccc2Cl)o1)c1ccc(S(=O)(=O)N2CCCCCC2)cc1,13.1 (active)
19,COC(=O)c1ccc(-n2c(C)cc(C(=O)CSc3ccc(NC(C)=O)cc3)c2C)cc1,3.5 (active)
20,CC(C)C1Cc2c(sc(NC(=S)NC(=O)c3ccccc3)c2C#N)CO1 (stereo not given),-0.13
21,CCCCCCOC(=O)C(C#N)c1nc2ccccc2nc1N1CCCCC1 (stereo not given),-0.00593
22,CC(C)C(=O)Nc1ccccc1C(=O)OCC(=O)c1ccc2c(c1)OCCO2,-0.424

row,SMILES,z-score
1,O=S(=O)(NCCCc1ccccc1)c1ccc(Cl)cc1,-0.252
2,COc1ccc(NC(=S)NC(NC(=O)/C=C/c2ccccc2)C(Cl)(Cl)Cl)cc1 (stereo not given),1.83
3,O=C(COC(=O)c1cn(-c2ccccc2)nc1-c1ccccc1)c1ccc([N+](=O)[O-])cc1,-0.413
4,Cc1cc(C(=O)CSc2nc3ccccc3o2)c(C)n1CC1CCCO1 (stereo not given),-0.415
5,COc1ccc(NC(=O)CN2CCCCC2)cc1,0.473
6,O=C(Nc1nc(=O)c2ccccc2s1)c1ccccc1,14.9 (active)
7,COc1ccc(CCN2C(=O)C(O)=C(C(C)=O)C2c2ccccc2OC)cc1OC (stereo not given),-0.511
8,COc1cc(CCN2C(=O)c3cccc4cccc(c34)C2=O)c(S(=O)(=O)NCCCO)cc1OC,0.452
9,COc1cc(C(=O)NCCc2ccc3c(c2)OCCO3)ccc1OCC(=O)N1CCOCC1,0.0469
10,CNC(=O)c1c(N)sc2c1CCCCC2,0.209
11,O=C(NNC(=O)c1ccc(Cl)cc1Cl)c1ccncc1,0.97
12,O=C(Cc1ccccc1)Nc1ccc(N2CCOCC2)cc1N1CCOCC1,-0.544
13,CCc1cc2c(N=Nc3c(O)[nH]c4ccccc34)ncnc2s1,-0.149
14,CCNC(=S)N/N=C/c1cccc(C)c1,0.00977
15,COc1ccc(-c2cc(C(F)(F)F)nc(SCC(N)=O)n2)cc1,0.362
16,Cc1ccc2cccc(NC(=O)C(F)(F)F)c2n1,0.599
17,Cc1ccc(Cn2c(SCC(=O)NCC3CCCO3)nc3c(sc4ccccc43)c2=O)cc1 (stereo not given),2.06
18,CCOC(=O)c1cc2c(nc1N)CC(C)(C)OC2,-0.353
19,CCCN1CCC(NC(=O)Nc2ccccc2C(=O)OC)CC1,-0.336
20,CCOC(=O)C1=C(C)Nc2nc(SCc3cccnc3)nn2C1c1ccc(OC)cc1 (stereo not given),0.463
21,C/C(=C\C(=O)c1ccc(Br)cc1)NCc1ccccc1,-0.0992
22,O=C(NC(=S)Nc1ccc(N2CCCCC2)c(Cl)c1)c1ccc2c(c1)OCCO2,0.126

row,SMILES,z-score
1,O=C(CSc1n[nH]c(-c2ccco2)n1)Nc1sc2c(c1C(=O)Nc1ccccc1)CCCC2,-0.294
2,CC(/C=N/n1c(-c2ccco2)n[nH]c1=S)=C\c1ccco1,0.1
3,Cc1nc2oc3ccccc3c(=O)c2c(=O)n1Cc1ccccc1,1.14
4,CN(CP(=O)(O)CN(C)S(C)(=O)=O)S(C)(=O)=O,0.00353
5,CCOC(=O)C1=C(C)NC(C)=C(C(=O)OCC)C1c1ccc(O)cc1,-0.238
6,O=C1C2C(c3ccccc3)C=CC(c3ccccc3)C2C(=O)N1CCCO (stereo not given),-0.894
7,CC1(C)CC2CC(C)(CN2C(=O)NC(=O)c2ccccc2)C1 (stereo not given),-0.259
8,Cc1cccc(NC(=O)c2cc(NC(=O)c3ccccc3)ccc2N2CCCCC2)c1,-0.201
9,COCCCNCCCCOc1cccc(Br)c1,0.266
10,COc1ccc(-n2cnc3cc(NC(=O)c4ccco4)ccc32)cc1,-1.7
11,CC1CN(c2c3c(nc4ncnn24)CCCC3)CC(C)O1 (stereo not given),-0.374
12,CCn1c(N2CCN(C(=S)NCC(C)C)CC2)nc2ccccc21,-0.148
13,CN1CCN(C(=S)Nc2cccc(C(F)(F)F)c2)CC1,-0.213
14,Cc1c(C(=O)OCC(=O)N2CC(C)OC(C)C2)oc2ccc(Br)cc12 (stereo not given),-0.32
15,Cc1nn(-c2ccccc2)c(C)c1/C=N/NC(=O)CSc1nnc(-c2ccccc2)n1-c1ccc(Cl)cc1,0.0544
16,CCc1ccc2[nH]c(=O)c(C(c3nnnn3Cc3ccco3)N3CCC(C)CC3)cc2c1 (stereo not given),-0.27
17,Fc1ccccc1CNCCC(Cc1ccccc1)c1ccc2c(c1)OCO2 (stereo not given),0.733
18,COc1ccc(C(=O)c2ccc(CC#N)s2)cc1,-0.0619
19,COc1cc2[nH]c(=S)n(CCCN3CCOCC3)c(=O)c2cc1OC,0.0597
20,S=c1[nH]nc(-c2ccccc2)n1/N=C/C=C/c1ccco1,0.28
21,CN1C2C=C3C(C#N)=C(N)C(C#N)(C#N)C(c4ccc(Br)cc4)C3C1CC2 (stereo not given),0.361
22,Cc1cccc(C(=O)NC(=S)Nc2ccc(S(=O)(=O)N3CCCCC3)cc2)c1,-0.0168

row,SMILES,z-score
1,CCN(C(=O)CN1CCN(c2ccccc2O)CC1)c1c(N)n(Cc2ccccc2)c(=O)[nH]c1=O,14.3 (active)
2,O=C(COc1ccccc1)NC(=S)Nc1ccc2c(c1)Cc1ccccc1-2,6.86 (active)
3,O=C(Nc1ccc(Br)c(C(F)(F)F)c1)c1ccccc1,0.42
4,COCCCNC(=O)C1CCCCN1S(=O)(=O)c1ccc(F)cc1 (stereo not given),0.633
5,COc1ccccc1-c1nc2cc3ccccc3cc2nc1-c1ccccc1OC,-0.377
6,CC(C)c1ccc(S(=O)(=O)c2n[nH]n3c2nc(=O)c2ccccc23)cc1,2.66
7,CCS(=O)(=O)c1nc2ccccc2n1CC(=O)N1CCOCC1,0.0592
8,C/C(=N\NC(=O)C(NC(=O)c1ccccc1)C(C)C)c1ccccc1 (stereo not given),-0.068
9,COC(=O)c1[nH]c2ccccc2c1NC(=O)/C=C/c1ccc2c(c1)OCO2,0.563
10,COCCCNCCCOc1ccc(Cl)cc1Br,3.75 (active)
11,O=C(/C(=C/c1ccc(Cl)cc1)c1nc2ccccc2[nH]1)c1ccccc1,-0.287
12,CC(C)NC(=S)NC(=O)/C=C/c1cccc2ccccc12,0.214
13,CCCN(CCC)C(=S)NC(=O)c1ccc(Cl)cc1Cl,14.4 (active)
14,c1ccc2c(c1)c1ccccc1n2CN1CCOCC1,-0.144
15,C=CCn1c(Cc2cccs2)nnc1SCC(=O)c1ccc2ccccc2c1,-0.708
16,c1ccc(Oc2cccc(CN3CCCCC3)c2)cc1,-0.282
17,Cc1ccc(C)c(OCC(O)CN2CCC(CN3C(=O)c4cccc5cccc(c45)C3=O)CC2)c1 (stereo not given),-0.000796
18,CN(C)S(=O)(=O)c1cccc(NC(=O)COc2cccc(C#N)c2)c1,3.82 (active)
19,O=C(NCc1cccs1)Nc1cccc(Cl)c1,0.43
20,CNC(=S)N/N=C/c1ccc(C(C)C)cc1,3.01 (active)
21,NC(=O)c1ccsc1NC(=O)CSc1nc2ccccc2c(=O)n1CCCO,-0.109
22,CC(C)n1nc(C(=O)OCC(=O)c2c[nH]c3ccccc23)c2ccccc2c1=O,-2.75

row,SMILES,z-score
1,O=C(Cn1nnc(-c2ccccc2)n1)N=Nc1c(O)[nH]c2ccccc12,-0.0918
2,COc1ccc(OCC(=O)Nc2ccc(N3CCOCC3)c(Cl)c2)cc1,-0.665
3,Cc1ccc(C(=O)NC(=S)/C=C2\N(C)c3ccccc3C2(C)C)cc1,2.66
4,S=c1nc(-c2ccccc2)oc2c1CCCC2,-0.0866
5,O=[N+]([O-])c1ccc(-c2csc(N3CCc4ccccc4C3)n2)cc1,-0.0911
6,CC(O)c1nc2ccccc2n1C1CCCCC1 (stereo not given),6.36 (active)
7,Cc1nn(C)cc1C1Nc2ccccc2C(=O)N1O (stereo not given),-0.121
8,Cc1ccc(Cl)cc1NC(=O)CC(O)(C(F)(F)F)C(F)(F)F,-2.38
9,Cc1cc(C)n(-c2ccc(C)c(Cl)c2)n1,-0.078
10,Cc1ccc(C)c(OCCCC(=O)Nc2nccs2)c1,-0.0356
11,O=C(CCC(=O)Nc1ccccc1Cl)N/N=C/c1ccccc1,-0.0425
12,O=C1c2ccccc2NC(c2cn[nH]c2-c2ccccc2)N1O (stereo not given),-0.0761
13,CC1(C)CNC(=O)C=C(c2ccccc2)C1,-0.176
14,NS(=O)(=O)c1ccc(NC(=O)COC(=O)CCC2CCCCC2)cc1,-0.157
15,CC1CCCC(C)N1CCCNC(=O)c1cc2c(=O)n(C)c3ccccc3c2n1C (stereo not given),2.79
16,COc1ccc(NC2=NC(=S)N(c3ccc(C)cc3)C23CCCCC3)cc1,0.796
17,Cc1csc(SCC(=O)N2CCN(S(=O)(=O)c3ccc(Cl)cc3)CC2)n1,0.756
18,Cc1nc2sccn2c(=O)c1Br,0.0767
19,OC(COc1ccc(OCC(O)CN2CCCCCC2)cc1)CN1CCCCCC1 (stereo not given),-0.0132
20,Cc1ccc(S(=O)(=O)c2c(C)cc(C)nc2Cl)cc1,-0.0793
21,O=C(NC1CCCCC1)C(c1ccc(F)cc1)N(Cc1ccc2c(c1)OCO2)C(=O)c1cnsn1 (stereo not given),0.366
22,CC/C(=N\NC(=O)c1ccccc1Cl)c1ccc(Br)s1,0.216
